Results taken from PubChem BioAssay (Tox21).
Inconclusive results are not listed. The source made the active and inactive calls. Calls come from the whole dose curve; as a rule, active = well fitted inhibition curve with a large enough effect in the repeat runs; inconclusive = weak or mixed curves; inactive = no such curve, though single readings can be large or run the other way.

biological target: Cytochrome P450 3A4 (Homo sapiens) (UniProt P08684); assay: Cytochrome P450 Family 3 Subfamily A Member 4 (CYP3A4) small molecule antagonists: luciferase reporter qHTS assay (AID 1671201); conditions: P450-Glo CYP3A4 enzyme, luciferin luminescence, 1 h; series mostly up to 115 µM; activity change, negative = inhibition: at the top concentration; note: nearly all actives have a fitted effect of over 50% in size
Sequence (P08684 whole entry, looked up): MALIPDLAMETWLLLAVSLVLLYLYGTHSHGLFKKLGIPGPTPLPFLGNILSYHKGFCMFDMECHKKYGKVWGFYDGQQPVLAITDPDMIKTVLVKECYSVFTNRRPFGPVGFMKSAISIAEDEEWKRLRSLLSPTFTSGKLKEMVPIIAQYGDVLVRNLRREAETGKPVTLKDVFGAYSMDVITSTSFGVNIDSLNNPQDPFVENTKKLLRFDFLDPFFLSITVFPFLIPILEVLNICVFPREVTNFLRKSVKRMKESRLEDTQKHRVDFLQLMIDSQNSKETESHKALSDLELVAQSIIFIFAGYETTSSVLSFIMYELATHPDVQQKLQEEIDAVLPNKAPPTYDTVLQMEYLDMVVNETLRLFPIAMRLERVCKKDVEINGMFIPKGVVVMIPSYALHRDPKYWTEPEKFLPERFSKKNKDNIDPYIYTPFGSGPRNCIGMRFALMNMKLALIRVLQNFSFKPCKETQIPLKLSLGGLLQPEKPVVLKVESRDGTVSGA
Outline: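 Proluciferin-to-luciferin conversion by CYP3A4, NADPH-regenerated, 1 h RT; luminescence read as RLU. Ketoconazole as control.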
% is set by controls: 0 for no effect and ±100 for the full control effect; potency is the fitted concentration of half-maximal effect.

SMILES	activity change, negative = inhibition	Potency
Cc1ccccc1S(=O)(=O)O	16.2% (inactive)	
O=S(=O)(Oc1ccc(Cl)cc1)c1ccccc1	119% (inactive)	
CNC(=O)CN(CCN(CCN(CC(=O)[O-])CC(=O)NC)CC(=O)[O-])CC(=O)[O-].O.[Gd+3]	3.76% [at 52.9 µM] (inactive)	
C=CCOC(=O)CCC1CCCCC1	3.85% (inactive)	
O=C1CCC(=O)O1	2.54% (inactive)	
CCCCC(CC)COC(=O)CCCCCCCCC(=O)OCC(CC)CCCC (centres undefined)	-2.51% (inactive)	
CCNc1cc(O)ccc1C		9.92 µM (active)
CC1CCC(=O)C1=O (centres undefined)	-1.71% (inactive)	
C=C(C)C(=O)OCCO	4.83% (inactive)	
CC1=CC=C(C(C)C)CC1		39.9 µM (active)
CCN(CC)c1ccc2c(-c3ccccc3C(=O)O)c3ccc(=[N+](CC)CC)cc-3oc2c1		12.6 µM (active)
NCCCN1CCOCC1	-3.22% (inactive)	
CCOc1ccc(N=Nc2ccc(/C=C/c3ccc(N=Nc4ccc(OCC)cc4)cc3S(=O)(=O)O)c(S(=O)(=O)O)c2)cc1	4.35% (inactive)	
CN1CCC(N(Cc2cccs2)c2ccccc2)CC1	39.3% [at 52.9 µM] (inactive)	
COc1ccc(C(=O)c2ccc(OC)cc2O)c(O)c1		25.4 µM (active)
O=C(O)c1ccc(S(=O)(=O)O)cc1C(=O)O	6.1% (inactive)	
O=C(OCCCCCCOC(=O)c1ccccc1)c1ccccc1	91.2% (inactive)	
C=C(C)C(=O)OCC	5.57% (inactive)	
CCC(C)(C)CC	1.78% (inactive)	
CCO[Si](CCCCl)(OCC)OCC		3.53 µM (active)
CN1Cc2cc(C(=O)N3CCC(C4CCNCC4)CC3)ccc2NC(CC(=O)O)C1=O (centres undefined)	0.142% [at 52.9 µM] (inactive)	
O=C(OCCc1ccccc1)c1ccccc1	33.7% (inactive)	
CC(C)(CO)[N+](=O)[O-]	0.243% (inactive)	
O=P(O)(OCc1ccccc1)OCc1ccccc1	31% (inactive)	
